Sampled rows, rich in hits. Any-hit rate of the full collection: about 1.5%.
DUSP3 inh: VHR1 phosphatase inhibitors, primary screen, biochemical, absorbance, uHTS; recombinant VHR phosphatase, pNPP absorbance; inhibition, % at 13.3 µM; actives 0.52% (n = 290,000); in the data active means inhibition above about 50%
CCHFV vOTU inh: CCHFV vOTU protease inhibitors, primary screen, biochemical, Pep-AMC substrate, fluorescence | inhibition, % at 11.5 µM | actives 0.55% (n = 370,000); in the data active means inhibition above about 30%
PriA SSB inh: inhibitors of Klebsiella pneumoniae PriA binding to SSB C-terminal tail, primary screen, biochemical, AlphaScreen; PriA–SSB C-terminal tail interaction (Klebsiella pneumoniae); AlphaScreen SSBct-PriA binding, biotinylated peptide; inhibition, % at 33 µM; actives 0.6% (n = 430,000); in the data active means inhibition mostly above about 37%, no sharp cut-off; inactive means mostly below about 20%
TcdB inh: TcdB glycohydrolase inhibitors, primary screen, biochemical, single point, plate reader | Toxin B (Clostridioides difficile), P18177 | inhibition, % at 9.99 µM | TcdB glycohydrolase enzymatic assay | actives 0.24% (n = 350,000) | AID 652162, 2013; in the data active means inhibition above about 10%
Vc quorum ag: inducers of Vibrio cholerae quorum light production without autoinducers, primary screen, BH1578 luxS cqsA deficient, single point. AID 588436, 2011. activation, % at 18.7 µM. V. cholerae BH1578 lux reporter, luminescence, 6 h. actives 0.16% (n = 350,000); in the data active means activation mostly above about 9.7%, no sharp cut-off
PrPC TRFRET: inhibitors of human cell surface prion protein PrPC, primary screen, cell-based, TR-FRET | Major prion protein (Homo sapiens), P04156 | TR-FRET read-out | inhibition, % at 13.8 µM | actives 0.43% (n = 370,000); in the data active means inhibition above about 24%
PrPC confirm: confirmation of inhibitors of cell surface human prion protein, confirmation, cell-based, TR-FRET | actives 65% (n = 1,500) | cell surface PrPC level | shares compounds with PrPC TRFRET | inhibition, % at 13.8 µM; in the data active means inhibition above about 25%
LD9 cytotox: cytotoxicity in LD9 cells, cytotoxicity control for cell surface PrPc inhibitor project, cell-based, luminescence, high throughput. shares compounds with PrPC TRFRET. luminescence viability. inhibition, % at 13.8 µM. actives 29% (n = 1,500). AID 743201, 2013; in the data active means inhibition above about 9.5%
A number is an active result; – = inactive; · = no result given; + = active, no number.

SMILES	DUSP3 inh	CCHFV vOTU inh	PriA SSB inh	TcdB inh	Vc quorum ag	PrPC TRFRET	PrPC confirm	LD9 cytotox
N#Cc1ccccc1OCCCN1CCC(Cc2ccccc2)CC1	–	–	–	–	–	25.5	–	10.3
O=C(NC1CCCC1)C(c1ccncc1)N(Cc1ccccc1)C(=O)c1ccc(-c2ccccc2)[nH]1 (centres undefined)	–	–	–	·	–	26.4	–	–
CN1CCc2nc(SCC(=O)Nc3cccc(F)c3)c(C#N)c(-c3cccs3)c2C1	–	–	–	·	–	–	·	·
COC(=O)CCCCCc1ccc(C(C)=O)s1	–	–	–	·	–	63	77	–
Cn1ccc2c(N3CCCCCC3)cc3c(c21)C1CCC3O1 (centres undefined)	·	–	·	–	·	–	·	·
CC1(C)NC(=O)N(CC(O)COc2ccc(-c3ccccc3)cc2)C1=O (centres undefined)	–	–	–	·	–	–	·	·
Cc1nc(SCC(=O)Nc2cc(C(N)=O)cc(C(N)=O)c2)c2c(C)c(C)sc2n1	–	–	–	–	–	84.9	94.0	–
O=C(N=C1SC2CS(=O)(=O)CC2N1c1ccc(Br)cc1F)C1CC1 (centres undefined)	–	–	–	–	–	–	·	·
COc1cccc2c(=O)c(C(=O)NCCc3ccccc3)c[nH]c12	·	–	–	–	–	24.6	–	–
COc1ccc2c(c1)c(/C=N/Nc1nc3ccccc3[nH]1)c(C)n2C	–	–	+	–	–	24.8	–	26.6
CCOc1ccc(S(=O)(=O)Nc2ccc3c(c2)CC(=O)N3CC)cc1F	·	·	–	·	·	·	·	·
COc1ccc(-c2ccc(=O)n(CCNC(=O)C(C)Oc3ccc4c(c3)OCO4)n2)cc1 (centres undefined)	·	·	–	·	·	·	·	·
CSc1nc2ccc(NC(=S)NC(=O)c3ccc(C(=O)c4ccccc4)cc3)cc2s1	·	·	–	·	·	·	·	·
CCn1nnc(C(N)=O)c1N	·	·	–	·	·	·	·	·
CC(O)(CNC(=O)CSc1ccc(F)cc1)c1ccc(-c2ccccc2)cc1 (centres undefined)	·	·	–	·	·	·	·	·
CONC=C(C=Nc1ccc(F)cc1)c1ncc(C(F)(F)F)cc1Cl	·	·	–	·	·	·	·	·
N#Cc1ccc(NCCc2ccccn2)c([N+](=O)[O-])c1	–	–	–	–	–	–	·	·
CCCc1ccc(S(=O)(=O)N[C@H]2CC(=O)N(C)C2)cc1	·	·	–	·	·	·	·	·
COc1cc2nc(CN3CC=C(c4ccccc4)CC3)[nH]c(=O)c2cc1OC	·	–	–	–	–	24.5	47.0	25.1
CCCCOCC1CN(CCCC)S(=O)(=O)c2c(F)cccc2O1 (centres undefined)	·	–	·	–	·	–	·	·
O=[N+]([O-])c1ccc(O)c2cccnc12	–	–	–	–	–	–	·	·
Cc1nc2ccccc2c2oc(C(=O)N3CCN(C4CCCCC4)CC3)cc12	–	–	–	–	–	26.4	–	14.7
N#CC(=C=[N-])C1=C(C#N)C(c2ccccc2F)C([n+]2ccccc2)C(O)(C2CC2)N1 (centres undefined)	–	–	–	–	–	63	–	–
O=C(NCCn1nc(C(F)(F)F)c2c1CCOC2)c1ccccn1	·	·	–	·	·	·	·	·
O=C(Nc1ccccc1)Nc1ccc(-n2ccc(C(F)(F)F)n2)cc1	–	–	–	–	–	26	–	9.9
SMILES	DUSP3 inh	CCHFV vOTU inh	PriA SSB inh	TcdB inh	Vc quorum ag	PrPC TRFRET	PrPC confirm	LD9 cytotox
CCOC(=O)c1csc(NC(=O)c2ccnn2CC)n1	·	·	–	·	·	·	·	·
COCCN(CCOC)S(=O)(=O)c1ccc(C(=O)N=c2sc3ccc(C)c(C)c3n2C)cc1	·	·	–	·	·	·	·	·
O=c1[nH]c2ccccc2c(=O)n1C1CCN(S(=O)(=O)/C=C/c2ccccc2)CC1	·	·	–	·	·	·	·	·
CCNC(=O)N1CCN(c2ccc(N3CCN(C(=O)NCC)[C@H](C)C3)c(C)c2)[C@H](C)C1	·	–	·	–	·	–	·	·
CC(C)c1ccc(/C=C(\c2nc3ccccc3[nH]2)S(=O)(=O)c2ccccc2)cc1	–	–	–	·	–	43	44	–
COc1ccccc1NS(=O)(=O)c1cccc(NC(=O)Nc2ccc(Cl)cc2)c1	–	–	–	–	–	45.0	–	–
COc1ccc(Cn2cccc(NC(=O)Nc3cccc(OC)c3)c2=O)cc1	–	–	–	–	–	25.2	29.4	–
O=C(CCCc1ccccc1)N1CCOC(c2cccnc2)C1 (centres undefined)	·	·	–	·	·	·	·	·
Cc1cc2cc(CNC(=O)c3ccc(S(=O)(=O)N4CCCCC4)cc3)ccc2n1C	–	–	–	–	–	39.3	–	–
CCCCC1=CC2=C(c3ccco3)C(=O)C(C)(OC(=O)c3ccc(OC)cc3)C(=O)C2=CN1CCc1ccccn1 (centres undefined)	–	–	–	–	–	26	33	–
COc1ccc(-c2cnc(SCC(=O)Nc3ccc4c(c3)OCO4)n2Cc2ccco2)cc1	–	–	–	·	–	25.2	–	9.3
O=C(c1cc(COc2ccc3ncccc3c2)on1)N1CCCC1	–	–	–	–	–	42.4	42.4	–
CCOC(=O)C(C)Sc1nc(-c2cccs2)ccc1C#N (centres undefined)	–	–	–	·	–	28	43	–
O=C(c1ccc(Cl)c(Cl)c1)c1cc(-c2ccccn2)c(N2CCOCC2)s1	–	–	–	·	–	41.1	52.4	–
COc1ccccc1NC(=O)NCCc1csc(-n2cccn2)n1	·	·	–	·	·	·	·	·
